Screening results as filed in PubChem.
An excerpt weighted towards active compounds, which were near 1.9% of everything screened.
USP2a block: inhibitors of human ubiquitin-specific protease USP2a; O75604; USP2 core, Ub-CHOP2 coupled fluorogenic reporter, 485/531; Potency, µM (doses to about 38.3 µM), for inactives: at the highest dose activity change, negative = inhibition, usual class: inhibitors; 330,000 tested, 0.01% active; AID 463254;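 further: potency means the concentration at half of the fitted maximal effect; plate controls were DMSO wells for no effect and full inhibition by NEM control for full effect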
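USP2 core (10nM final) preincubated 30min RT with compound in 20mM Tris-HCl pH 8.0, 2mM CaCl2, 2mM beta-mercaptoethanol, 0.05% CHAPS; 25nM Ub-CHOP2 plus 25nM reporter substrate added, fluorescence (Ex485/Em531) read after 60min.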
ClpP mod: qHTS Assay for Activators of ClpP | Potency, µM (top dose mostly 57.5 µM), for inactives: at the top dose activity change, negative = active | ATP-dependent Clp protease proteolytic subunit (Bacillus subtilis (strain 168)), P80244 | purified B. subtilis ClpP, FRET peptide cleavage, 20 min | 340,000 tested, 1.9% active; active means well fitted falling curve with a large enough effect; inconclusive means small, poorly fitted or top-dose-only effect; inactive means no such curve, though single readings can be large or run the other way; further: potency means the concentration at half of the fitted maximal effect; the source files actives as falling curves though it sought activators and does not explain the sign; nearly all actives have a fitted effect of over 65% in size
Target sequence (P80244 whole entry, looked up): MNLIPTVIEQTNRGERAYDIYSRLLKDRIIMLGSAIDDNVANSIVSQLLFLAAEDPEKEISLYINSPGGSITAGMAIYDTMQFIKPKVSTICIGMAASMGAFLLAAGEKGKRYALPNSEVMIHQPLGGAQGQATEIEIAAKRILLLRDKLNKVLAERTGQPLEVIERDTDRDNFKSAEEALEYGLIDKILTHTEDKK
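FRET quenching reversal measured ClpP activation: 10 microg/mL B. subtilis ClpP at pH 8 with the FRET-FV decapeptide, read at 430 nm after 320 nm excitation. The 20-min minus 0-min signal was scaled between DMSO/no-enzyme wells and ADEP (5.8 microM final).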
IL2 activator: activates IL-2 in a cell-based reporter assay; IL-2 activation reporter assay, cell-based qHTS; stimulated with anti-CD3/CD4/CD28 beads; in transgenic mouse T cells; activation, % (series mostly up to about 46 µM); 360,000 tested, 0.065% active; AID 652025; in the data active means activation above about 50%; inconclusive means mostly about 30% to 49%; further: 0% is about no effect
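Unstimulated transgenic mouse T cells preincubated 60 min with compound, then stimulated with anti-CD3/anti-CD4-coated beads plus anti-CD28 for 18 h at 37 degrees C. IL-2 response read as EGFP and DsRed fluorescence by plate cytometry.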
Pin1 inhibitor: human Pin1 inhibition. Pin1 FP peptide displacement, HiFluor488, 10 min. Potency, µM (series often up to 115 µM), for inactives: at the highest dose activity, negative = inhibition, hits mostly inhibitors. 390,000 tested, 0.009% active. AID 504891; active means well fitted inhibition curve with a large enough effect in the polarisation, with a control signal flat, not every such curve was filed as active; inconclusive means small, poorly fitted or top-dose-only effect, or effect the other way, or a change in a side signal; inactive means no such curve, though single readings can be large or run the other way; the % refers to the polarisation; further: potency means the concentration at half of the fitted maximal effect; on the % scale 0 is the no-effect control and ±100 the full control effect
PKM2 activator: increases activity of human pyruvate kinase M2; P14618; Potency, µM (titrated, usually from 57.5 µM), for the others: at the highest dose activation, hits mostly activators; 260,000 tested, 0.34% active; purified PKM2, Kinase-Glo ATP luminescence, activation; response scale: 0% is enzyme alone, no compound; further: potency means the concentration at half of the fitted maximal effect; on the % scale 0 is the no-effect control and ±100 the full control effect; nearly all actives have a fitted effect of over 55% in size
Target sequence (P14618 whole entry, looked up): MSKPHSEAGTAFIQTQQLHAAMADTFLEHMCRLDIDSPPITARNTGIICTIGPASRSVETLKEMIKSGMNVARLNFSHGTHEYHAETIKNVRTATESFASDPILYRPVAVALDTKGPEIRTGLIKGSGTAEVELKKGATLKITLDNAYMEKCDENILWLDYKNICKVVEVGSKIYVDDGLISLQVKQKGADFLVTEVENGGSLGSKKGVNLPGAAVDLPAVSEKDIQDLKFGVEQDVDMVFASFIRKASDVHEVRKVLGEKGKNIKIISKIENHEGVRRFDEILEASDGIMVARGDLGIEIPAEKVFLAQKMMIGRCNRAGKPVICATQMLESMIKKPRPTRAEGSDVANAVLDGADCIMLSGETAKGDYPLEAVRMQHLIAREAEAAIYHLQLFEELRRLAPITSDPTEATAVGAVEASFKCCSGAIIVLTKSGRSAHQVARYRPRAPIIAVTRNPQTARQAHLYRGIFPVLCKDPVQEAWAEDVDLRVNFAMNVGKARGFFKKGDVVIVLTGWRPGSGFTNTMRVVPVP
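Kinase-Glo luminescence reports ATP generated from ADP (0.1 mM) and PEP (0.5 mM) by purified hPK-M2 after 1 h at room temperature, pH 7.2 imidazole buffer; intermediate enzyme activity allows detecting inhibitors and activators.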
a7 integrin act: activates integrin-mediated alleviation for muscular dystrophy; alpha7betagal myoblasts, beta-gal FDG fluorescence, 48 h; Potency, µM (highest dose often 38.3 µM), without a hit: at the highest dose activation, actives largely listed as activators; 350,000 tested, 0.064% active;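 further: potency means the concentration at half of the fitted maximal effect; 100% = response of the positive control SU9516; nearly all actives have a fitted effect of over 60% in size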
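Alpha7betagal+/- myoblasts (passage 13) were plated 16-24 hr, then exposed to compounds (1:260 dilution of DMSO stock) for 48 hours at 37C. After MPER lysis, β-galactosidase reporter activity was read as FDG fluorescence (ex 480/em 540) after 30 minutes.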
* marks the source's active call; other numbers are inactive results; ? = inconclusive; . = not tested or not shown. Unless noted, the call rests on the fitted dose curve; in most records, active means well fitted curve in the direction sought with a large enough effect; inconclusive means small, poorly fitted or top-dose-only effect, or another doubt; inactive means no such curve, though single readings can be large; an effect the other way counts as inactive or inconclusive.

SMILES | USP2a block | ClpP mod | IL2 activator | Pin1 inhibitor | PKM2 activator | a7 integrin act
COc1ccc(-c2cc3ccccc3n2CC(O)CN2CCN(CCO)CC2)cc1 (stereo not given) | 2% | 4% | 2 | -1% | 3% | -6%
Cc1ccc(S(=O)(=O)c2cnc(-c3ccccc3)[nH]c2=O)cc1 | . | -3% | . | -7% | . | .
COc1ccc(C(=O)/C=C/C(=O)N(CC(=O)NC2CCCCC2)CC2CCCO2)c(O)c1 (stereo not given) | -9% | 13% | -1 | 7% | 7.9µM* | -68%
Nc1c(C(=O)NC2CCCCC2)nsc1C(=O)OCC(=O)NC1CCCCC1 | -2% | 25µM* | -2 | -1% | -2% | -12%
Cc1ccc(NS(=O)(=O)c2ccc3c(c2)CCC(=O)N3)cc1F | . | . | . | -9% | . | .
COc1cccc(-c2csc(NC3OC(=O)c4c3ccc(OC)c4OC)n2)c1 (stereo not given) | -1% | . | 1 | 2% | -6% | -49%
Cc1cc(C)c(C#N)c(SCCS(=O)(=O)c2ccc(C(C)(C)C)cc2)n1 | -2% | 0% | -3 | 0% | 5% | -51%
CS(=O)(=O)Nc1cccc(C2=NN(S(=O)(=O)c3ccccc3)C(c3ccco3)C2)c1 (stereo not given) | 2% | 0% | -3 | 5% | 22µM* | -11%
CCOc1ccc(N(Cc2cc3cc(OC)ccc3[nH]c2=O)S(C)(=O)=O)cc1 | 4% | 28µM* | -2 | 7% | 2% | -14%
ClC(Br)=C(n1cnc2ccccc21)n1cnc2ccccc21 | 5% | 25µM* | -2 | -6% | -1% | 8%
COc1cccc(-c2cc3nc(NCc4cccnc4)n(C)c(=O)c3s2)c1 | . | -21% | 2 | . | . | .
CCOC(=O)C1CCCN(c2nc3c(S(=O)(=O)c4ccc(Br)cc4)nnn3c3ccsc23)C1 (stereo not given) | . | 11µM* | . | 26% | . | .
CCCCNc1ccc(/C=C2\C=Cc3ccccc32)cc1 | . | -2% | . | . | . | .
COc1cccc(CNC(=O)c2sc3nc[nH]c(=O)c3c2C)c1 | . | 40µM* | . | -5% | . | .
Cc1ccc(-c2cc(C)nc3nc(N)nn23)cc1 | 0% | 14µM* | -2 | -1% | 0% | -2%
COCCCNc1oc(-c2ccc(COc3ccc(Cl)cc3)o2)nc1C#N | . | 32µM* | . | 1% | . | .
Cc1ccc(-c2[nH]ncc2CNCc2ccccc2)cc1 | . | 1% | . | -3% | . | .
COC(=O)c1ccc(-c2nc3ccc(C)cc3o2)cc1 | 3% | 3.5µM* | -4 | 0% | 0% | -7%
O=C(O)COc1ccc(/C=C2\SC(=Nc3ccccc3)N(c3ccccc3)C2=O)cc1 | 1% | -1% | -2 | 0% | 6% | 3%
CC(OC(=O)c1ccccc1OCCOc1ccccc1)C(=O)Nc1ccc(Br)cc1 (stereo not given) | . | -4% | . | . | . | .
CC(C)Nc1nc(NCCOc2ccccc2Cl)c2sc(-c3ccccc3)cc2n1 | . | 25µM* | -1 | . | . | .
CCC(C)(C)n1nnnc1CN(Cc1ccco1)Cc1cc2cc3c(cc2[nH]c1=O)OCO3 | -6% | 32µM* | 3 | -7% | 2% | -3%
CCOC(=O)c1ccccc1NC(=O)COC(=O)CSCC(=O)Nc1cc(C)on1 | 1% | 0% | 1 | -1% | . | -2%
Cc1cc(C)n(-c2nc(NCCCO)c3c4c(sc3n2)CCCC4)n1 | 2% | 18µM* | 0 | -5% | 1% | -42%
CCN(Cc1cccc(S(=O)(=O)O)c1)c1ccc(C(=C2C=CC(=[N+](CC)Cc3cccc(S(=O)(=O)O)c3)C=C2)c2ccccc2S(=O)(=O)[O-])cc1 | . | -6% | . | . | . | .
SMILES | USP2a block | ClpP mod | IL2 activator | Pin1 inhibitor | PKM2 activator | a7 integrin act
CC(C)CCNc1nc(-c2ccco2)c2c(c1C#N)CCCC2 | 2% | 14µM* | 1 | 14% | 0% | -1%
CC1CN(C(=O)Nc2ccc(C(=O)NCc3cccc(F)c3)cc2)c2ccccc2S1 (stereo not given) | . | -2% | . | 37% | . | .
CCOC(=O)c1c(-n2cnnn2)sc2c1CCCC2 | 0% | 4% | 1 | -4% | 3% | -25%
O=C1CC(c2ccccc2)Cc2[nH]c(=O)c(C(=O)O)cc21 (stereo not given) | . | -2% | . | . | . | .
COc1ccc(CN(Cc2ccccc2)C(=O)CN2CCN(C)CC2)cc1COc1ccc(NC(C)=O)cc1 | . | -1% | . | -2% | . | .
Cc1cccc(N2CCN(c3nc4ccc(C)cc4n4cnnc34)CC2C)c1 (stereo not given) | . | 32µM* | . | 42% | . | .
COCCn1c(=NC(=O)c2ccc3c(c2)OCO3)c(C#N)cc2c(=O)n3cccc(C)c3nc21 | -5% | . | . | . | 4% | .
Cn1c(SCC(N)=O)nnc1-c1ccc(S(=O)(=O)N2CCCC2)cc1 | 3% | . | 3 | -3% | . | 3%
COc1ccc(-c2ccc(C3C4C=CCCC4(C)C(=O)N3Cc3ccccc3)c(F)c2)cc1 (stereo not given) | . | . | . | 3% | . | .
O=C(NCCc1ccccc1)c1ccc(-c2ccc(F)c(F)c2)c2ccoc12 | . | 35µM* | 0 | . | . | .
Nc1c(C(=O)NCc2ccccc2)c2nc3ccccc3nc2n1CCCN1CCOCC1 | 2% | 5% | -3 | 0% | 7% | -38%
O=C(Cn1nc(Cl)nc1Cl)c1cc2ccccc2oc1=O | 3% | 28µM* | -1 | -14% | -2% | -38%
CCCCNc1nnc(SCC(=O)c2c(N)n(CCC)c(=O)[nH]c2=O)s1 | -3% | 0% | 1 | -2% | . | 4µM*
O=C(COc1ccc(Cl)cc1)Nc1ccc2oc(-c3ccncc3)nc2c1 | -2% | 15% | -2 | -1% | -13% | 4%
Cc1sc2ccccc2[n+]1C | . | -2% | . | . | . | .
CCCCn1c(SCN2C(=O)c3ccccc3C2=O)nc2cc(S(N)(=O)=O)ccc21 | -2% | -3% | 1 | -7% | 16µM* | 19%
O=c1oc2ccc(NS(=O)(=O)c3cccc4cccnc34)cc2s1 | 3% | . | -1 | -11% | 14µM* | ?
CN1CCN(c2nc3c(=O)[nH]c(N)nc3n2C2OC(CO)C(O)C2O)CC1 (stereo not given) | . | 1% | . | 2% | . | .
CCN(CC)CCNC(=O)c1ccc2c(c1)NC(=O)C(CS(=O)(=O)Cc1cccc(Br)c1)N2 (stereo not given) | . | 7.9µM* | . | -3% | . | .
CCCN1C2CCCC1CC(NC(=O)c1cccc(Cl)c1)C2 (stereo not given) | 0% | -2% | 1 | 6% | -2% | -12%
COC(=O)c1cc(F)c(S(=O)(=O)N2CCN(S(=O)(=O)c3ccc4c(c3)OCCO4)CC2)cc1F | . | . | . | -4% | . | .
